Reference: the supplement of paper PMC6555819

The sequences below were run on VDR:RXRa (NR concentration 270 nM, RXRa partner concentration 90 nM) (assay: PBM binding z-score (relative to random genomic background probes); higher = stronger binding; sequences stand for … in GC…GCGATTGACAGCGTAGAATGAAGG).
Method: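 Protein-binding microarray (Agilent 4x180K custom design, double-stranded 60-nt probes: 5' GC cap, 34-nt variable region, 24-nt constant primer region; full probe sequence given). Purified or IVT nuclear receptor:RXRα heterodimers (3:1 NR:RXRα, mostly 270:90 nM) or homodimers were incubated for 1 h in PBS with 2% milk and no ligand, then detected with Alexa488 antibodies. Fluorescence from o1-orientation probes (~5 replicates averaged) was converted to z-scores against 500 random hg19 background probes. Variable regions are seed direct-repeat (DR0–DR5) sites, all their single-nucleotide variants and half-site ablations.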
Sequence CCGACTGAGGCAAGGTTACCATAACGCACAGCCA has a PBM binding z-score of 0.0737. ACTTACGGGTCAACGAGGTTAAAGCACGCGTATA gave a PBM binding z-score of 7.52. Sequence AGAATGAGGTAATACGTAGATCAGGGAAGAAAGT has a PBM binding z-score of -0.148. ATCGAAAGGTCGGCGAGGTGAGTATACACCGTTT showed a PBM binding z-score of 4.48. Sequence AAAACGAGGGCAATGAGTTGATAGCACGGGTGGC has a PBM binding z-score of 5.46. Work on AGTCAAAGTTCACTAGGTAACCTAAGATTCAGCT yielded a PBM binding z-score of 4.04. GCTAGTTGGTCAGTAAAAGGTCAGACACCGGTCG was tested, and the PBM binding z-score was 2.38. For TCATATAGGTAATACCGGTGAAAGTCGGCATCTA, the PBM binding z-score was 0.463. AGAATGATGTTATACGTAGATCAGGGAAGAAAGT was tested, and the PBM binding z-score was -0.209. Work on GTACTAAGGTGAATAGGTCGTTGATGAGTAGGCG yielded a PBM binding z-score of 1.24. AGAACGAGGGCAACGAGTTGATAGCACGGGTGGC gave a PBM binding z-score of 5.16. Sequence CCGACTGGGGCAGGGTTACCATAACGCACAGCCA has a PBM binding z-score of 0.216. For GCGAATGGGGCAAAGCAGGTTACCATAAGGTTGG, the PBM binding z-score was 0.361. Work on CGTCCAAGGTCATAGAAGGTCAGTGAAGACAGAT yielded a PBM binding z-score of 6.34. CCTTAAGGGTCAAGGTTATAGCACGGGTGGTACG was tested, and the PBM binding z-score was 4.72. In the case of TAGCCTAGGACATGGGCCAGTATACCACGCGAAC, the PBM binding z-score is reported as -0.512. TATCCAGGGTCAAAGGCCAGAGTACGAATGTCGA was tested, and the PBM binding z-score was 4.95. CCTTACGGGTCAAGGTTATAGCGCGGGTGGTACG gave a PBM binding z-score of 3.22. GCTTGTAGCTCAAGGTTAAGAAAGACTAAGCTAA showed a PBM binding z-score of -0.0239. CCTACTGAGCCAAAAAGGTCATTGATGCCGATAA was tested, and the PBM binding z-score was 4.58. For GGAACCAGGGCAAGTTGATAGCAGAGTTTGATGG, the PBM binding z-score was 0.319. TAGCCTAGGTCATGGGGCAGTATACCACGCGAAC was tested, and the PBM binding z-score was 2.45. GGAACGAGGGCAAAGATGATAGCATCTGTCGACG gave a PBM binding z-score of 0.573. For ATCTCTAGGTAACAAGTTAAGTGAAAGAGAGGAC, the PBM binding z-score was 0.232. With CCTCGGAGGACAACAGTAGGTCAGAGCTGCCAGA the PBM binding z-score was 0.152. In the case of CGTCCAAGTTCAGAGAGGTCAGTGAATGCCGAGT, the PBM binding z-score is reported as 6.86. In the case of TAGCCTAGGTCATTCAGGGGCCTGTATAGAAAGC, the PBM binding z-score is reported as 2.69. For CGAAGTAGGTCATCCAGGACAGTGAATACATTGA, the PBM binding z-score was 5.12. In the case of GGTACGAGGGCAAGTTGATAGCAGAGTTTGATGG, the PBM binding z-score is reported as 1.11. ACAGACAGGTGACGAAGGTAACTCAGGCTATCAT gave a PBM binding z-score of 0.352. In the case of CCAGACAGCTGAAAGGTAACTCAGTCTGGTACGC, the PBM binding z-score is reported as -0.0821. For CCTACCGGGCCATCAGGTCATTGATATCAACGTT, the PBM binding z-score was 1.83. For AGAATGAGGTTATTAAGATCAGGGGATTGCGGTC, the PBM binding z-score was 2.36. With ACTAGCAGGCCAAGTTTGGGTCACTTAAACAAAG the PBM binding z-score was 0.715. TCTAGTTGGGCACGGAGGTCACACACGACGGGTA was tested, and the PBM binding z-score was 4.08. With TCATATAGCTAAACAGGTGAAAGTCCGTAAGTTA the PBM binding z-score was 0.43. In the case of TTACCAAGATGAGCTGAGGTCGTTGATCCAACTC, the PBM binding z-score is reported as 1.35. In the case of AGAATGATGTTAAGATCAGGGAAACAGAATACAT, the PBM binding z-score is reported as -0.114. Work on TCATATAGGTAAACGCTAGGTGAAAGTCCGATCT yielded a PBM binding z-score of 1.03. Work on ATATGTAGGTTATAGGGTCATTCAGTTTGCGCAT yielded a PBM binding z-score of 5.98.
